“And” between values parts separate entries of the source, which are not always exact repeats. Equal values may be shown once.
How the values were obtained:
Assay in all cases: cell viability relative to vehicle control; higher = less cytotoxic
Conditions in all cases: 10 µM
[1] = system: K562
In short: (§1)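 Mutant clones made by CRISPR editing and their isogenic wild-type counterparts, from four leukaemia lines, were exposed to a single 10 µM dose of each library compound for 48 h. The supernatant was then removed and CellTiter-Glo luminescence was read. Viability was reported as percent of the on-plate vehicle control.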

[2] = system: MARIMO
In short: as §1

[3] = system: MOLM14
In short: as §1

[4] = system: OCI-AML2
In short: as §1

Cn1nnc(-c2ccc(-c3ccc(N4C[C@H](COP(=O)(O)O)OC4=O)cc3F)cn2)n1 [Tedizolid Phosphate]
cell viability ([1]; SRSF2 genotype: SRSF2 P95H/wt): 81.5% and 82.6%
cell viability ([1]; SRSF2 genotype: SRSF2 wt/wt): 84.9%
cell viability ([2]; SRSF2 genotype: SRSF2 P95H/wt): 88.8%
cell viability ([2]; SRSF2 genotype: SRSF2 wt/wt): 94.5%
cell viability ([3]; SRSF2 genotype: SRSF2 P95H/wt): 91.8%
cell viability ([3]; SRSF2 genotype: SRSF2 wt/wt): 92.3%
cell viability ([4]; SRSF2 genotype: P95H/wt): 82.3%
cell viability ([4]; SRSF2 genotype: wt/wt): 87.8%

O=C1CCCC(=O)C1C(=O)c1ccc(C(F)(F)F)cc1[N+](=O)[O-] [Nitisinone]
cell viability ([1]; SRSF2 genotype: SRSF2 P95H/wt): 105%
cell viability ([1]; SRSF2 genotype: SRSF2 wt/wt): 108%
cell viability ([2]; SRSF2 genotype: SRSF2 P95H/wt): 103%
cell viability ([2]; SRSF2 genotype: SRSF2 wt/wt): 109%
cell viability ([3]; SRSF2 genotype: SRSF2 P95H/wt): 104%
cell viability ([3]; SRSF2 genotype: SRSF2 wt/wt): 108%
cell viability ([4]; SRSF2 genotype: P95H/wt): 110%
cell viability ([4]; SRSF2 genotype: wt/wt): 111%

O=C(NCc1cccc(O)c1)Nc1nc(-c2ccncc2)cs1
cell viability ([1]; SRSF2 genotype: SRSF2 P95H/wt): 92% and 95.8%
cell viability ([1]; SRSF2 genotype: SRSF2 wt/wt): 106%
cell viability ([2]; SRSF2 genotype: SRSF2 P95H/wt): 65.6%
cell viability ([2]; SRSF2 genotype: SRSF2 wt/wt): 85.8%
cell viability ([3]; SRSF2 genotype: SRSF2 P95H/wt): 25.3%
cell viability ([3]; SRSF2 genotype: SRSF2 wt/wt): 60.8%
cell viability ([4]; SRSF2 genotype: P95H/wt): 18.8%
cell viability ([4]; SRSF2 genotype: wt/wt): 27.6%

CC1(C)CC[C@]2(NC(=O)C(C)(F)F)CC[C@]3(C)[C@H](C(=O)C=C4[C@@]5(C)C=C(C#N)C(=O)C(C)(C)[C@@H]5CC[C@]43C)[C@@H]2C1 [Omaveloxolone (RTA-408)]
cell viability ([1]; SRSF2 genotype: SRSF2 P95H/wt): 9.19% and 4.65%
cell viability ([1]; SRSF2 genotype: SRSF2 wt/wt): 5.62%
cell viability ([2]; SRSF2 genotype: SRSF2 P95H/wt): 1.12%
cell viability ([2]; SRSF2 genotype: SRSF2 wt/wt): 0.48%
cell viability ([3]; SRSF2 genotype: SRSF2 P95H/wt): 0.3%
cell viability ([3]; SRSF2 genotype: SRSF2 wt/wt): 0.25%
cell viability ([4]; SRSF2 genotype: P95H/wt): 0.23%
cell viability ([4]; SRSF2 genotype: wt/wt): 0.32%

CCn1cc(C(=O)O)c(=O)c2ccc(C)nc21 [Nalidixic acid (NegGram)]
cell viability ([1]; SRSF2 genotype: SRSF2 P95H/wt): 96.8% and 104%
cell viability ([1]; SRSF2 genotype: SRSF2 wt/wt): 106%
cell viability ([2]; SRSF2 genotype: SRSF2 P95H/wt): 107%
cell viability ([2]; SRSF2 genotype: SRSF2 wt/wt): 101%
cell viability ([3]; SRSF2 genotype: SRSF2 P95H/wt): 105%
cell viability ([3]; SRSF2 genotype: SRSF2 wt/wt): 109%
cell viability ([4]; SRSF2 genotype: P95H/wt): 104%
cell viability ([4]; SRSF2 genotype: wt/wt): 91.1%

Cc1cccc(Nc2nc(N[C@@H]3CCCC[C@@H]3N)ncc2C(N)=O)c1
cell viability ([1]; SRSF2 genotype: SRSF2 P95H/wt): 50.9% and 56.3%
cell viability ([1]; SRSF2 genotype: SRSF2 wt/wt): 63.7%
cell viability ([2]; SRSF2 genotype: SRSF2 P95H/wt): 47.4%
cell viability ([2]; SRSF2 genotype: SRSF2 wt/wt): 44.7%
cell viability ([3]; SRSF2 genotype: SRSF2 P95H/wt): 22%
cell viability ([3]; SRSF2 genotype: SRSF2 wt/wt): 20.7%
cell viability ([4]; SRSF2 genotype: P95H/wt): 4.23%
cell viability ([4]; SRSF2 genotype: wt/wt): 14.4%
